# Data as given in PubChem BioAssay.
# A number with no mark means an inactive call.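 How the source made its calls: active means viability loss from added drug above about 55%, and viability with drug at most 40%, in both replicates (limit read from the data, passing the limit was not always enough); inconclusive means both conditions met in only one replicate; inactive means neither replicate meets both conditions.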
# Assay: MRP1 drug-resistance reversers in H69AR cells – cell-based, doxorubicin co-treatment, pilot screen (AID 601)
# Conditions: H69AR cells + 2 uM doxorubicin, CellTiter-Glo, 72 h; at 10 µM; stronger effect = higher value
row,SMILES,differential viability (reversal) [%]
1,CC[N+](C)(C)c1cccc(O)c1,9.69
2,NC(Cc1ccc(Oc2ccc(O)cc2)cc1)C(=O)O (stereo not given),7.61
3,COCCN(C(=O)CCC(=O)Nc1ccccn1)C(C(=O)NC1CCCC1)c1ccc(OC)cc1 (stereo not given),14.3
4,Cc1ncc([N+](=O)[O-])n1CC(O)CCl (stereo not given),0.25
5,CCCCOc1ccc(CC(=O)NO)cc1,-0.05
6,Nc1ccc2cn[nH]c2c1,-18.1
7,CCC(=NC(C)c1ccccc1)c1c(O)n(C)c(=O)n(C)c1=O (stereo not given),-14.2
8,C[C@]12C[C@H](O)[C@H]3[C@@H](CCC4=CC(=O)CC[C@@]43C)[C@@H]1CC[C@@H]2C(=O)CO,-5.99
9,OCCOCCN1CCN(C(c2ccccc2)c2ccc(Cl)cc2)CC1 (stereo not given),9.31
10,Cn1cc(NC(=O)c2cc(NC(=O)c3cc(NC=O)cn3C)cn2C)cc1C(=O)NCCC(=N)N,-13.2
11,Cn1c(SCC(=O)N2CCOCC2)nnc1-c1cnccn1,10.4
12,CC(=O)C1=C(O)C(=O)N(Cc2cccnc2)C1c1ccccc1 (stereo not given),10
13,Cc1cccc(Nc2ccccc2C(=O)O)c1C,-3.9
14,CCOC(=O)c1c(NCc2ccc3c(c2)OCO3)c2ccccc2[nH]c1=O,-5.86
15,C[C@]12CC[C@H]3[C@@H](CCC4=CC(=O)CC[C@@]43C)[C@@H]1CC[C@@H]2C(=O)CO,-16.3
16,COc1ccc2cc([C@H](C)C(=O)O)ccc2c1,11.8
17,CCC(NC(C)C)C(O)c1ccc(O)c2[nH]c(=O)ccc12 (stereo not given),11.7
18,COc1cc2nc(N3CCN(C(=O)C4CCCO4)CC3)nc(N)c2cc1OC (stereo not given),-0.44
19,CN1Cc2c(N)cccc2C(c2ccccc2)C1 (stereo not given),5.5
20,C[C@H]1C[C@H]2[C@@H]3CCC4=CC(=O)C=C[C@]4(C)[C@@]3(Cl)[C@@H](O)C[C@]2(C)[C@@]1(O)C(=O)CO,-5.3

row,SMILES,differential viability (reversal) [%]
1,C[C@]12CC[C@@H]3c4ccc(O[C@@H]5O[C@H](C(=O)O)[C@@H](O)[C@H](O)[C@H]5O)cc4CC[C@H]3[C@@H]1C[C@@H](O)[C@@H]2O,17.1
2,Cc1c(C(=O)O)sc2ncn(C)c(=O)c12,11.7
3,O=c1ccc(S(=O)(=O)N2CCC(Cc3ccccc3)CC2)c[nH]1,8.51
4,CCn1cc(C(=O)O)c(=O)c2cnc(N3CCNCC3)nc21,16.4
5,Nc1nnc(-c2cccc(Cl)c2Cl)c(N)n1,3.66
6,O=C(O)CCCCCCC1C(=O)NC(=O)N1CCC(O)C1CCCCC1 (stereo not given),-4.75
7,COc1ccc(CN(CCN(C)C)c2ccccn2)cc1,19.5
8,O=C(NCC1CCCCN1)c1cc(OCC(F)(F)F)ccc1OCC(F)(F)F (stereo not given),-4.55
9,c1ccc2nc(-c3nc4ccccc4[nH]3)ccc2c1,-3.97
10,CCCC(=O)Nc1ncnc2c1ncn2[C@@H]1O[C@@H]2COP(=O)(O)O[C@H]2[C@H]1OC(=O)CCC,13.3
11,COc1cc(OC)c(NC(=O)c2ccco2)cc1Cl,-12.1
12,O=S(=O)(c1ccc(OCC(O)CN2CCC(Cc3ccccc3)CC2)cc1)N1CCOCC1 (stereo not given),-9.48
13,C/C(N)=C(/C#N)C(=O)COC(=O)CCSc1ccccc1,-0.045
14,CCCC(=O)O[C@]1(C(=O)COC(C)=O)CC[C@H]2[C@@H]3C[C@H](F)C4=CC(=O)C=C[C@]4(C)[C@@]3(F)[C@@H](O)C[C@@]21C,-8.84
15,Cn1c(-c2ccccc2)cc(=O)c2ccccc21,-6.83
16,Cc1cccc(C)c1NC(=O)C1CCCCN1C (stereo not given),12
17,CCC(NC(C)C)C(O)c1ccc(O)c(O)c1 (stereo not given),-6.46
18,C=C(c1cccc2ccccc12)P(=O)(O)O,6.39
19,COC(=O)CSc1nc(C)c(C(C)=O)cc1C#N,9.68
20,C[C@]12CC[C@@H]3c4ccc(O)cc4CC[C@H]3[C@@H]1CC[C@@H]2OC(=O)CCC(=O)O,0.94
